Experimental data as given in PubChem BioAssay AID1076 (NMMLSC, 2008).
Activity calls are given as the source filed them.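 Rule for the calls: active = cell event count below 40, meaning activity score above 60 where score is 100 minus count; inactive = the rest.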

Assay: LNCaP cell loss by flow event count, confirmation, cytotoxicity control for prostate differentiation activator project, single point (AID 1076);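 note: counts scatter-gated live cells after medium removal discards detached dead cells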
Conditions: flow cytometry event count, 4 d, at 100 µM, stronger effect = lower value

Row | Structure (SMILES) | cell event count
1 | CCOc1ccc(NC(=O)COc2nsnc2N2CCCCC2)cc1 | 23 (active)
2 | Cc1cc(C)c2c(=O)n(CC(=O)NCCCN3CCN(c4ccccc4F)CC3)sc2n1 | 15 (inactive)
3 | O=C(NCCCN1CCN(c2ccccc2F)CC1)C1CCCN(S(=O)(=O)c2cnc[nH]2)C1 (stereo unspecified) | 425 (inactive)
4 | O=c1cc(-c2ccccc2)[nH]c2ccccc12 | 9 (active)
5 | Cc1ccc(C(=O)/C=C/Nc2cccc(O)c2)cc1 | 17 (inactive)
6 | Cn1cc(CNC(=O)C2c3ccccc3Oc3ccccc32)cn1 | 465 (inactive)
7 | CCN(CC)CCNC(=O)c1nn(-c2ccc(C)cc2)c(=O)c2c1c1ccccc1n2C | 18 (inactive)
8 | COc1ccc2cc3cc(C(=O)Nc4ccccc4N4CCN(C)CC4)oc3nc2c1 | 41 (inactive)
9 | O=C1CCCc2c1cc(C(=O)NC1CCSC1=O)c(=O)n2-c1ccccc1 (stereo unspecified) | 253 (inactive)
10 | O=c1cc(N2CCN(c3ccc(F)cc3)CC2)[nH]c(=O)n1C1CCCCC1 | 173 (inactive)
11 | CCN1CCN(c2ncc(C(=O)Nc3cc(Cl)c(OC)cc3OC)c3ccccc23)CC1 | 41 (inactive)
12 | Cc1ccc(Nc2cc(=O)n(C3CCCCC3)c(=O)[nH]2)cc1C | 3 (active)
13 | Cc1ccnc(NC(=O)CCC(=O)N(CC(=O)NC2CCCCC2)c2cccc(C)c2C)c1 | 27 (inactive)
14 | Cc1ccccc1-c1nc(CN2CCC(C(=O)NCC3CCCO3)CC2)c(C)o1 (stereo unspecified) | 71 (inactive)
15 | CCOC(=O)N1CCN(CC(=O)Nc2cc(C)nn2-c2nc3ccccc3s2)CC1 | 259 (inactive)
16 | Cc1sc(CO)c(Sc2ccccc2)c1C(=O)O | 324 (inactive)
17 | Cc1ccc2c(c1)NC(=O)C(CC(=O)NCCCN1CCN(c3cc(Cl)ccc3C)CC1)O2 (stereo unspecified) | 6 (active)
18 | CN(CC(O)COc1ccc(OCC(O)CN(C)C2CCCCC2)cc1)C1CCCCC1 (stereo unspecified) | 249 (inactive)
19 | COc1ccc(-n2c3c(cc(C(=O)N4CCC(C)CC4)c2=O)C(=O)CC(C)(C)C3)cc1 | 115 (inactive)

Row | Structure (SMILES) | cell event count
20 | Cc1oc(-c2ccc(Cl)cc2)nc1CN1CCC(C(=O)NCc2cccnc2)CC1 | 20 (inactive)
21 | COc1ccccc1N1CCN(Cc2cc(Br)c(O)c3ncccc23)CC1 | 17 (active)
22 | Cc1cc(C)n2nc(SCC(=O)Nc3ccc(F)cc3)nc2n1 | 226 (inactive)
23 | CCN1CCN(C(c2cccs2)C(C)NS(=O)(=O)c2ccc(Br)cc2)CC1 (stereo unspecified) | 17 (active)
24 | Cn1c(=O)cc(SCC(=O)NCCCN2CCN(c3ccccc3F)CC2)c2ccccc21 | 166 (inactive)
25 | COc1cc(C2C3=C(Nc4ncnn42)c2ccccc2CC3)cc(OC)c1OC (stereo unspecified) | 295 (inactive)
26 | CCn1c(SCC(=O)Nc2ccccc2F)nc2c(c1=O)SC(C)C2 (stereo unspecified) | 75 (inactive)
27 | Cc1oc(-c2ccc(Cl)cc2)nc1CN1CCC(C(=O)NCc2ccco2)CC1 | 178 (inactive)
28 | O=C(C1CCN(S(=O)(=O)c2cccc3nsnc23)CC1)N1CC=C(c2ccccc2)CC1 | 27 (inactive)
29 | Cc1cc(C)n2nnnc2c1C#N | 257 (inactive)
30 | C=C(C)Cn1c(-c2ccccc2)nc2ccccc21 | 16 (inactive)
31 | CCOC(=O)N1CCC(NC(=O)c2cc3c(-c4ccccc4F)nn(C)c3s2)CC1 | 60 (inactive)
32 | CCn1c(=N)n(CC(O)COc2cccc(C)c2)c2ccccc21 (stereo unspecified) | 2 (active)
33 | Cc1cc(O)c(-c2cc(C(=O)Nc3ccc(S(=O)(=O)N4CCOCC4)cc3)[nH]n2)cc1C | 36 (inactive)
34 | COC(=O)Nc1sccc1C(=O)Nc1sccc1C(=O)OC | 144 (inactive)
35 | Cn1c(=O)cc(OCC(=O)NCCCN2CCN(c3cccc(Cl)c3)CC2)c2ccccc21 | 10 (inactive)
36 | Cc1ccc2c(c1)-c1c(cnn1CC(=O)Nc1ccccc1N1CCN(C)CC1)CO2 | 73 (inactive)
37 | Cc1ccccc1CS(=O)(=O)CCC(=O)NCCCN1CCN(c2ccccc2F)CC1 | 108 (inactive)
38 | Cc1oc(-c2cccc(Cl)c2)nc1CN1CCC(C(=O)NCCCN2CCCC2=O)CC1 | 166 (inactive)

Same assay, conditions: flow cytometry event count, 4 d, event count, at 10 µM, stronger effect = lower value

Row | Structure (SMILES) | cell event count
39 | CCOc1ccc(NC(=O)COc2nsnc2N2CCCCC2)cc1 | 63.5
40 | Cc1cc(C)c2c(=O)n(CC(=O)NCCCN3CCN(c4ccccc4F)CC3)sc2n1 | 216
41 | O=C(NCCCN1CCN(c2ccccc2F)CC1)C1CCCN(S(=O)(=O)c2cnc[nH]2)C1 (stereo unspecified) | 166
42 | O=c1cc(-c2ccccc2)[nH]c2ccccc12 | 76
43 | Cc1ccc(C(=O)/C=C/Nc2cccc(O)c2)cc1 | 74
44 | Cn1cc(CNC(=O)C2c3ccccc3Oc3ccccc32)cn1 | 217
45 | CCN(CC)CCNC(=O)c1nn(-c2ccc(C)cc2)c(=O)c2c1c1ccccc1n2C | 136
46 | COc1ccc2cc3cc(C(=O)Nc4ccccc4N4CCN(C)CC4)oc3nc2c1 | 334
47 | O=C1CCCc2c1cc(C(=O)NC1CCSC1=O)c(=O)n2-c1ccccc1 (stereo unspecified) | 155
48 | O=c1cc(N2CCN(c3ccc(F)cc3)CC2)[nH]c(=O)n1C1CCCCC1 | 318
49 | CCN1CCN(c2ncc(C(=O)Nc3cc(Cl)c(OC)cc3OC)c3ccccc23)CC1 | 301
50 | Cc1ccc(Nc2cc(=O)n(C3CCCCC3)c(=O)[nH]2)cc1C | 62.5
51 | Cc1ccnc(NC(=O)CCC(=O)N(CC(=O)NC2CCCCC2)c2cccc(C)c2C)c1 | 66
52 | Cc1ccccc1-c1nc(CN2CCC(C(=O)NCC3CCCO3)CC2)c(C)o1 (stereo unspecified) | 139
53 | CCOC(=O)N1CCN(CC(=O)Nc2cc(C)nn2-c2nc3ccccc3s2)CC1 | 245
54 | Cc1sc(CO)c(Sc2ccccc2)c1C(=O)O | 240
55 | Cc1ccc2c(c1)NC(=O)C(CC(=O)NCCCN1CCN(c3cc(Cl)ccc3C)CC1)O2 (stereo unspecified) | 66
56 | CN(CC(O)COc1ccc(OCC(O)CN(C)C2CCCCC2)cc1)C1CCCCC1 (stereo unspecified) | 118
57 | COc1ccc(-n2c3c(cc(C(=O)N4CCC(C)CC4)c2=O)C(=O)CC(C)(C)C3)cc1 | 93

Row | Structure (SMILES) | cell event count
58 | Cc1oc(-c2ccc(Cl)cc2)nc1CN1CCC(C(=O)NCc2cccnc2)CC1 | 125
59 | COc1ccccc1N1CCN(Cc2cc(Br)c(O)c3ncccc23)CC1 | 35.5
60 | Cc1cc(C)n2nc(SCC(=O)Nc3ccc(F)cc3)nc2n1 | 343
61 | CCN1CCN(C(c2cccs2)C(C)NS(=O)(=O)c2ccc(Br)cc2)CC1 (stereo unspecified) | 62
62 | Cn1c(=O)cc(SCC(=O)NCCCN2CCN(c3ccccc3F)CC2)c2ccccc21 | 210
63 | COc1cc(C2C3=C(Nc4ncnn42)c2ccccc2CC3)cc(OC)c1OC (stereo unspecified) | 428
64 | CCn1c(SCC(=O)Nc2ccccc2F)nc2c(c1=O)SC(C)C2 (stereo unspecified) | 70.5
65 | Cc1oc(-c2ccc(Cl)cc2)nc1CN1CCC(C(=O)NCc2ccco2)CC1 | 174
66 | O=C(C1CCN(S(=O)(=O)c2cccc3nsnc23)CC1)N1CC=C(c2ccccc2)CC1 | 258
67 | Cc1cc(C)n2nnnc2c1C#N | 172
68 | C=C(C)Cn1c(-c2ccccc2)nc2ccccc21 | 106
69 | CCOC(=O)N1CCC(NC(=O)c2cc3c(-c4ccccc4F)nn(C)c3s2)CC1 | 148
70 | CCn1c(=N)n(CC(O)COc2cccc(C)c2)c2ccccc21 (stereo unspecified) | 50.5
71 | Cc1cc(O)c(-c2cc(C(=O)Nc3ccc(S(=O)(=O)N4CCOCC4)cc3)[nH]n2)cc1C | 86
72 | COC(=O)Nc1sccc1C(=O)Nc1sccc1C(=O)OC | 182
73 | Cn1c(=O)cc(OCC(=O)NCCCN2CCN(c3cccc(Cl)c3)CC2)c2ccccc21 | 280
74 | Cc1ccc2c(c1)-c1c(cnn1CC(=O)Nc1ccccc1N1CCN(C)CC1)CO2 | 142
75 | Cc1ccccc1CS(=O)(=O)CCC(=O)NCCCN1CCN(c2ccccc2F)CC1 | 71
76 | Cc1oc(-c2cccc(Cl)c2)nc1CN1CCC(C(=O)NCCCN2CCCC2=O)CC1 | 190
